# This is one part of a sample in which the strongest signals are shown more often than they occur.
# Assays:
# Test in all cases: glycan array binding signal (z-score within array); higher = stronger binding
# Settings in all cases: glycan notation: IUPAC condensed, linker removed; mutation: H262T
# [1] = target: Fuc(a1-2)Gal(b1-3)GalNAc(a1-3)[Fuc(a1-2)]Gal(b1-4)Glc
# Method in brief: (§1)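 The Consortium for Functional Glycomics database supplied 3228 glycan arrays, of which those lacking an available protein sequence were dropped. The binding signal, a within-array Z-score, was averaged across arrays of the same protein sequence and across linkers. Negative scores can be read as non-binding.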
# [2] = target: Fuc(a1-2)Gal(b1-3)GlcNAc(b1-3)[Gal(b1-4)GlcNAc(b1-6)]Gal(b1-4)Glc
# Method in brief: as §1
# Fuc(a1-2)Gal(b1-4)GlcNAc = target: Fuc(a1-2)Gal(b1-4)GlcNAc
# Method in brief: as §1
# [3] = target: Fuc(a1-2)Gal(b1-4)GlcNAc(b1-6)GalNAc
# Method in brief: as §1
# [4] = target: Fuc(a1-2)Gal6S(b1-3)GlcNAc6S
# Method in brief: as §1
# Fuc(a1-2)[Gal(a1-3)]Gal = target: Fuc(a1-2)[Gal(a1-3)]Gal
# Method in brief: as §1
# [5] = target: Fuc(a1-2)[Gal(a1-3)]Gal(b1-4)GlcNAc(b1-2)Man(a1-3)[Fuc(a1-2)[Gal(a1-3)]Gal(b1-4)GlcNAc(b1-2)Man(a1-6)]Man(b1-4)GlcNAc(b1-4)GlcNAc
# Method in brief: as §1
# [6] = target: Fuc(a1-2)[Gal(a1-3)]Gal(b1-4)[Fuc(a1-3)]Glc
# Method in brief: as §1
# [7] = target: Fuc(a1-2)[GalNAc(a1-3)]Gal(b1-3)GlcNAc(b1-6)GalNAc
# Method in brief: as §1
# [8] = target: Fuc(a1-2)[GalNAc(a1-3)]Gal(b1-4)GlcNAc(b1-2)Man
# Method in brief: as §1
# [9] = target: Fuc(a1-2)[GalNAc(a1-3)]Gal(b1-4)GlcNAc(b1-6)GalNAc
# Method in brief: as §1
# [10] = target: Fuc(a1-2)[GalNAc(a1-4)]Gal(b1-4)GlcNAc
# Method in brief: as §1
# [11] = target: Fuc(a1-2)[GalNAc(b1-3)]Gal
# Method in brief: as §1
# Fuc(a1-4)GlcNAc = target: Fuc(a1-4)GlcNAc
# Method in brief: as §1
# Gal(a1-3)Gal = target: Gal(a1-3)Gal
# Method in brief: as §1
# [12] = target: Gal(a1-3)Gal(b1-3)GlcNAc(b1-6)GalNAc
# Method in brief: as §1
# [13] = target: Gal(a1-3)Gal(b1-4)GlcNAc(b1-2)Man
# Method in brief: as §1
# [14] = target: Gal(a1-3)Gal(b1-4)GlcNAc(b1-6)GalNAc
# Method in brief: as §1
# [15] = target: Gal(a1-4)Gal(b1-4)GlcNAc(b1-2)Man(a1-3)[Gal(a1-4)Gal(b1-4)GlcNAc(b1-2)Man(a1-6)]Man(b1-4)GlcNAc(b1-4)GlcNAc
# Method in brief: as §1
# [16] = target: Gal(b1-3)GlcNAc(b1-6)GalNAc
# Method in brief: as §1
# [17] = target: Gal(b1-3)[Fuc(a1-4)]GlcNAc(b1-2)Man
# Method in brief: as §1
# Gal(b1-4)Glc6S = target: Gal(b1-4)Glc6S
# Method in brief: as §1
# [18] = target: Gal(b1-4)GlcNAc(a1-6)Gal(b1-4)GlcNAc
# Method in brief: as §1
# [19] = target: Gal(b1-4)GlcNAc(b1-2)[Gal(b1-4)GlcNAc(b1-4)]Man(a1-3)[GlcNAc(b1-4)][Gal(b1-4)GlcNAc(b1-2)[Gal(b1-4)GlcNAc(b1-6)]Man(a1-6)]Man(b1-4)GlcNAc(b1-4)GlcNAc
# Method in brief: as §1
# [20] = target: Gal(b1-4)GlcNAc(b1-3)Gal(b1-4)GlcNAc(b1-3)Gal(b1-4)GlcNAc(b1-2)Man(a1-3)[Gal(b1-4)GlcNAc(b1-3)Gal(b1-4)GlcNAc(b1-3)Gal(b1-4)GlcNAc(b1-2)Man(a1-6)]Man(b1-4)GlcNAc(b1-4)GlcNAc
# Method in brief: as §1
# [21] = target: Gal(b1-4)GlcNAc(b1-3)Gal(b1-4)GlcNAc(b1-3)GalNAc
# Method in brief: as §1
# [22] = target: Gal(b1-4)GlcNAc(b1-6)Gal(b1-4)GlcNAc
# Method in brief: as §1
# [23] = target: Gal(b1-4)GlcNAc(b1-6)GalNAc
# Method in brief: as §1
# [24] = target: Gal(b1-4)GlcNAc(b1-6)[Gal(b1-4)GlcNAc(b1-3)]GalNAc
# Method in brief: as §1
# Gal3S(b1-3)GlcNAc = target: Gal3S(b1-3)GlcNAc
# Method in brief: as §1
# GalNAc(b1-3)GlcNAc = target: GalNAc(b1-3)GlcNAc
# Method in brief: as §1
# [25] = target: GlcA3S(b1-3)Gal(b1-4)GlcNAc(b1-3)Gal(b1-4)Glc
# Method in brief: as §1
# [26] = target: GlcNAc(a1-4)Gal(b1-4)GlcNAc
# Method in brief: as §1
# [27] = target: GlcNAc(b1-2)[GlcNAc(b1-6)]Man(a1-6)[GlcNAc(b1-2)Man(a1-3)]Man(b1-4)GlcNAc(b1-4)[Fuc(a1-6)]GlcNAc
# Method in brief: as §1
# GlcNAc(b1-3)Gal = target: GlcNAc(b1-3)Gal
# Method in brief: as §1
# [28] = target: GlcNAc(b1-3)Gal(b1-3)GalNAc
# Method in brief: as §1
# [29] = target: GlcNAc(b1-3)Gal(b1-4)GlcNAc(b1-3)Gal(b1-4)GlcNAc(b1-3)Gal(b1-4)GlcNAc(b1-2)[GlcNAc(b1-3)Gal(b1-4)GlcNAc(b1-3)Gal(b1-4)GlcNAc(b1-3)Gal(b1-4)GlcNAc(b1-6)]Man(a1-6)[GlcNAc(b1-3)Gal(b1-4)GlcNAc(b1-3)Gal(b1-4)GlcNAc(b1-3)Gal(b1-4)GlcNAc(b1-2)Man(a1-3)]Man(b1-4)GlcNAc(b1-4)[Fuc(a1-6)]GlcNAc
# Method in brief: as §1
# [30] = target: GlcNAc(b1-4)GlcNAc(b1-4)GlcNAc(b1-4)GlcNAc(b1-4)GlcNAc(b1-4)GlcNAc
# Method in brief: as §1
# GlcNAc(b1-6)GalNAc = target: GlcNAc(b1-6)GalNAc
# Method in brief: as §1
# Kdn(a2-3)Gal(b1-3)GalNAc = target: Kdn(a2-3)Gal(b1-3)GalNAc
# Method in brief: as §1
# Kdn(a2-3)Gal(b1-4)GlcNAc = target: Kdn(a2-3)Gal(b1-4)GlcNAc
# Method in brief: as §1
# [31] = target: Man(a1-3)[Man(a1-6)]Man(a1-6)[Man(a1-2)Man(a1-3)]Man(b1-4)GlcNAc(b1-4)GlcNAc
# Method in brief: as §1
# Man(b1-4)GlcNAc = target: Man(b1-4)GlcNAc
# Method in brief: as §1
# [32] = target: Neu5Ac(a2-3)Gal(b1-3)GalNAc
# Method in brief: as §1
# [33] = target: Neu5Ac(a2-3)Gal(b1-3)GalNAc6S
# Method in brief: as §1
# [34] = target: Neu5Ac(a2-3)Gal(b1-3)GlcNAc
# Method in brief: as §1
# [35] = target: Neu5Ac(a2-3)Gal(b1-4)GlcNAc(b1-2)Man(a1-3)[Neu5Ac(a2-3)Gal(b1-4)GlcNAc(b1-2)Man(a1-6)]Man(b1-4)GlcNAc(b1-4)GlcNAc
# Method in brief: as §1
# [36] = target: Neu5Ac(a2-3)Gal(b1-4)GlcNAc(b1-6)GalNAc
# Method in brief: as §1
# [37] = target: Neu5Ac(a2-3)Gal6S(b1-4)GlcNAc
# Method in brief: as §1
# [38] = target: Neu5Ac(a2-3)Gal6S(b1-4)[Fuc(a1-3)]GlcNAc
# Method in brief: as §1
# [39] = target: Neu5Ac(a2-3)GalNAc(b1-4)GlcNAc
# Method in brief: as §1
# [40] = target: Neu5Ac(a2-6)Gal(b1-4)GlcNAc(b1-2)Man(a1-6)[Gal(b1-4)GlcNAc(b1-2)Man(a1-3)]Man(b1-4)GlcNAc(b1-4)GlcNAc
# Method in brief: as §1
# [41] = target: Neu5Ac(a2-6)Gal(b1-4)GlcNAc(b1-3)Gal(b1-3)GlcNAc
# Method in brief: as §1
# [42] = target: Neu5Ac(a2-6)Gal(b1-4)GlcNAc(b1-3)Gal(b1-4)GlcNAc(b1-3)[Neu5Ac(a2-6)Gal(b1-4)GlcNAc(b1-3)Gal(b1-4)GlcNAc(b1-6)]GalNAc
# Method in brief: as §1
# [43] = target: Neu5Ac(a2-6)Gal(b1-4)GlcNAc(b1-3)Gal(b1-4)GlcNAc(b1-6)[Gal(b1-3)]GalNAc
# Method in brief: as §1
# [44] = target: Neu5Ac(a2-6)GalNAc(b1-4)GlcNAc6S
# Method in brief: as §1
# [45] = target: Neu5Ac(a2-6)GlcNAc(b1-4)GlcNAc(b1-4)GlcNAc
# Method in brief: as §1
# [46] = target: Neu5Ac9Ac(a2-3)Gal(b1-3)GlcNAc
# Method in brief: as §1
# [47] = target: Neu5Gc(a2-3)Gal(b1-4)GlcNAc
# Method in brief: as §1
binder,measurement,setting,value
MGL6A (Homo sapiens) (protein) MTRTYENFQYLENKVKVQGFKNGPLPLQSLLQRLCSGPCHLLLSLGLGLLLLVIICVVGFQNSKFQRDLVTLRTDFSNFTSNTVAEIQALTSQGSSLEETIASLKAEVEGFKQERQAVHSEMLLRVQQLVQDLKKLTCQVATLNNNGEEASTEGTCCPVNWVEHQDSCYWFSHSGMSWAEAEKYCQLKNAHLVVINSREEQNFVQKYLGSAYTWMGLSDPEGAWKWVDGTDYATGFQNWKPGQPDDWQGHGLGGGEDCAHFTPDGRWNDDVCQRPYHWVCEAGLGQTSQESH,glycan array binding signal (z-score),[1],-0.173
same,glycan array binding signal (z-score),[2],-0.175
same,glycan array binding signal (z-score),Fuc(a1-2)Gal(b1-4)GlcNAc,-0.174
same,glycan array binding signal (z-score),[3],7.25
same,glycan array binding signal (z-score),[4],-0.154
same,glycan array binding signal (z-score),Fuc(a1-2)[Gal(a1-3)]Gal,-0.171
same,glycan array binding signal (z-score),[5],-0.165
same,glycan array binding signal (z-score),[6],-0.177
same,glycan array binding signal (z-score),[7],5.97
same,glycan array binding signal (z-score),[8],-0.176
same,glycan array binding signal (z-score),[9],5.98
same,glycan array binding signal (z-score),[10],4.51
same,glycan array binding signal (z-score),[11],5.17
same,glycan array binding signal (z-score),Fuc(a1-4)GlcNAc,-0.173
same,glycan array binding signal (z-score),Gal(a1-3)Gal,-0.171
same,glycan array binding signal (z-score),[12],7.68
same,glycan array binding signal (z-score),[13],-0.18
same,glycan array binding signal (z-score),[14],7.07
same,glycan array binding signal (z-score),[15],-0.168
same,glycan array binding signal (z-score),[16],6.2
same,glycan array binding signal (z-score),[17],-0.169
same,glycan array binding signal (z-score),Gal(b1-4)Glc6S,-0.172
same,glycan array binding signal (z-score),[18],-0.172
same,glycan array binding signal (z-score),[19],-0.197
same,glycan array binding signal (z-score),[20],-0.169
same,glycan array binding signal (z-score),[21],-0.172
same,glycan array binding signal (z-score),[22],-0.172
same,glycan array binding signal (z-score),[23],3.65
same,glycan array binding signal (z-score),[24],-0.172
same,glycan array binding signal (z-score),Gal3S(b1-3)GlcNAc,-0.208
same,glycan array binding signal (z-score),GalNAc(b1-3)GlcNAc,0.976
same,glycan array binding signal (z-score),[25],-0.178
same,glycan array binding signal (z-score),[26],-0.173
same,glycan array binding signal (z-score),[27],-0.173
same,glycan array binding signal (z-score),GlcNAc(b1-3)Gal,-0.178
same,glycan array binding signal (z-score),[28],-0.166
same,glycan array binding signal (z-score),[29],-0.162
same,glycan array binding signal (z-score),[30],-0.175
same,glycan array binding signal (z-score),GlcNAc(b1-6)GalNAc,5.17
same,glycan array binding signal (z-score),Kdn(a2-3)Gal(b1-3)GalNAc,-0.176
same,glycan array binding signal (z-score),Kdn(a2-3)Gal(b1-4)GlcNAc,-0.161
same,glycan array binding signal (z-score),[31],-0.153
same,glycan array binding signal (z-score),Man(b1-4)GlcNAc,-0.172
same,glycan array binding signal (z-score),[32],-0.16
same,glycan array binding signal (z-score),[33],-0.171
same,glycan array binding signal (z-score),[34],-0.176
same,glycan array binding signal (z-score),[35],-0.123
same,glycan array binding signal (z-score),[36],6.48
same,glycan array binding signal (z-score),[37],-0.173
same,glycan array binding signal (z-score),[38],-0.177
same,glycan array binding signal (z-score),[39],-0.169
same,glycan array binding signal (z-score),[40],-0.172
same,glycan array binding signal (z-score),[41],-0.175
same,glycan array binding signal (z-score),[42],-0.172
same,glycan array binding signal (z-score),[43],-0.166
same,glycan array binding signal (z-score),[44],-0.176
same,glycan array binding signal (z-score),[45],-0.175
same,glycan array binding signal (z-score),[46],-0.175
same,glycan array binding signal (z-score),[47],-0.175
